Results: PubChem BioAssay (NCI)
About 79,000 compounds went through this panel and 15% of them were active in at least one assay; those are over-represented in the sample as a whole. The source made the active and inactive calls. Rule as the data show it: active = growth inhibition above about 70%; inactive = the rest.

Assay: NCI Yeast Anticancer Drug Screen. Data for the rad50 strain (AID 155);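 also: 0% = growth of vehicle-only cultures of the same strain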
Conditions: S. cerevisiae rad50 strain growth inhibition; at 5.0 µM (retest, dose inferred, filed as 0.5); stronger effect = higher value
How it was run: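 DNA repair mutant yeast, compound exposure, growth read-out; inhibition is taken relative to vehicle.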
In the case of `COc1ccc(-c2cc3ccccc3c(=O)n2Cc2ccccc2)cc1`, the growth inhibition is reported as 8% (inactive).
In the case of `CN(C)CCCNCC(=O)Nc1ccc(S(=O)(=O)c2ccc(NC(=O)CNCCCN(C)C)cc2)cc1`, the growth inhibition is reported as 2% (inactive).
With `O=C1NN=C(c2ccc(Cl)cc2)CC1C1C(=O)N(c2ccccc2)N=C1c1ccccc1` (stereo not given) the growth inhibition was 96% (active).
In the case of `Cc1ccc(S(=O)(=O)NCCSSCCNS(=O)(=O)c2ccc(C)cc2)cc1`, the growth inhibition is reported as -4% (inactive).
For `O=C(CC(=O)c1ccccc1)CC(=O)c1ccccc1Br`, the growth inhibition was 1% (inactive).
In the case of `Nc1ncc2ccccc2c1-c1ccc(NC(=O)CCCl)cc1`, the growth inhibition is reported as -1% (inactive).
For `CC1=NC(=Cc2cccc(Cl)c2)C(=O)N1n1c(-c2ccccc2)nc2ccccc2c1=O`, the growth inhibition was 18% (inactive).
In the case of `CCCOC(=O)CCCC(=O)N(CC)CC`, the growth inhibition is reported as 1% (inactive).
With `C=C1C(=O)[C@@]23CC[C@H]4[C@@](C)(CCC[C@@]4(C)C(=O)OC)[C@@H]2CC[C@]1(O)C3` the growth inhibition was 83% (active).
In the case of `CCCCN(CCCC)CCC(=O)c1ccc2c(ccc3ccccc32)c1`, the growth inhibition is reported as 19% (inactive).
In the case of `CC1CCC2(C)C(CC=C(C=O)C2(O)C=O)C12CO2` (stereo not given), the growth inhibition is reported as 99% (active).
For `CN(C)CC1CC/C(=C\c2ccc(Cl)c(Cl)c2)C1=O` (stereo not given), the growth inhibition was 21% (inactive).
With `CCS(=O)(=O)c1ccc(NC(=O)OC2CCCCCCC2)cc1` the growth inhibition was 5% (inactive).
In the case of `CC(=O)OC1CCCCCCCCCCC12OCCO2` (stereo not given), the growth inhibition is reported as 23% (inactive).
With `CC(=O)OCc1cc2c(s1)C(=O)c1sccc1C2=O` the growth inhibition was 21% (inactive).
For `O=C1C=CC(=O)c2nc3ccccc3nc21`, the growth inhibition was 5% (inactive).
For `Cc1ccccc1C1c2c(C)cccc2C(=O)CC1CC(=O)O` (stereo not given), the growth inhibition was 4% (inactive).
With `CCOC(=O)c1c(N)sc2c1CCCCC2` the growth inhibition was -160% (inactive).
In the case of `CCCCC(O)CCCC`, the growth inhibition is reported as 13% (inactive).
For `Nc1nn2c(C(Br)Br)cc(C(Br)Br)nc2c1[N+](=O)[O-]`, the growth inhibition was 100% (active).
For `COC(=O)c1n[nH]c(C(C)C)c1N=NN(C)C`, the growth inhibition was 29% (inactive).

Same assay, conditions: S. cerevisiae rad50 strain growth inhibition; at 50.0 µM (retest, dose inferred, filed as 5.0); stronger effect = higher value
With `O=[N+]([O-])c1ccc(N2N=NC(CN3CCOCC3)C2N2CCOCC2)cc1` (stereo not given) the growth inhibition was 42% (inactive).
With `FC(F)(F)c1ccccc1NC(=S)SCc1ccco1` the growth inhibition was 52% (inactive).
In the case of `O=C(c1ccc(Cl)cc1)C1N=NCC1c1ccccc1` (stereo not given), the growth inhibition is reported as 33% (inactive).
With `COc1cc(C2c3cc4c(cc3[C@@H](OCCN)[C@H]3COC(=O)C23)OCO4)cc(OC)c1O` (stereo not given in full) the growth inhibition was 93% (active).
With `CC(C)(C)c1cc2c(c(C(C)(C)C)c1O)CC(=O)O2` the growth inhibition was 74% (active).
In the case of `CCCCCCCCCCCCCCCCCCSSCCCCCCCCCCCCCCCCCC`, the growth inhibition is reported as -3% (inactive).
For `c1ccc2c(c1)OCC(CNCCNCC1COc3ccccc3O1)O2` (stereo not given), the growth inhibition was 69% (inactive).
For `CC(=O)C(C(C)=O)C1C=CC=CC=C1`, the growth inhibition was 93% (active).
In the case of `c1ccc2c(c1)ccc1c[n+]3c4ccccc4ccc3n12`, the growth inhibition is reported as 94% (active).
In the case of `CC(=O)C(=C(I)I)c1ccccc1`, the growth inhibition is reported as 71% (active).
With `O=C1c2ccccc2CN1Cc1ccc(Cl)c(Cl)c1` the growth inhibition was 93% (active).
With `CC1CC(N)=NC1C(=O)NCCC#N` (stereo not given) the growth inhibition was 8% (inactive).
For `CC(=O)CC(C)=NCCN=C(C)CC(C)=O.[Pd]`, the growth inhibition was 61% (inactive).
With `CCOc1ccccc1NC1=C(Cl)C(=O)c2ccccc2C1=O` the growth inhibition was 97% (active).
With `CCN1C2=NCCN2S(=O)(=O)c2ccccc21` the growth inhibition was 11% (inactive).
With `O=C(Cc1nc2ccccc2s1)C(=O)Nc1ccc(Cl)cc1` the growth inhibition was 4% (inactive).
For `O=C(CCn1[nH]c(=O)c(Cl)c(Cl)c1=O)NNc1ccc([N+](=O)[O-])cc1[N+](=O)[O-]`, the growth inhibition was 36% (inactive).
For `COc1cccc(C2c3cc4c(cc3OC(NNc3ccccc3)C2C)OCO4)c1OC` (stereo not given), the growth inhibition was 94% (active).
For `COc1ccc(-c2cc3ccccc3c(=O)n2Cc2ccccc2)cc1`, the growth inhibition was 66% (inactive).
For `CN(C)CCCNCC(=O)Nc1ccc(S(=O)(=O)c2ccc(NC(=O)CNCCCN(C)C)cc2)cc1`, the growth inhibition was 92% (active).
In the case of `O=C1NN=C(c2ccc(Cl)cc2)CC1C1C(=O)N(c2ccccc2)N=C1c1ccccc1` (stereo not given), the growth inhibition is reported as 96% (active).
In the case of `Cc1ccc(S(=O)(=O)NCCSSCCNS(=O)(=O)c2ccc(C)cc2)cc1`, the growth inhibition is reported as 95% (active).
In the case of `O=C(CC(=O)c1ccccc1)CC(=O)c1ccccc1Br`, the growth inhibition is reported as 94% (active).
With `Nc1ncc2ccccc2c1-c1ccc(NC(=O)CCCl)cc1` the growth inhibition was 36% (inactive).
With `CC1=NC(=Cc2cccc(Cl)c2)C(=O)N1n1c(-c2ccccc2)nc2ccccc2c1=O` the growth inhibition was 73% (active).
For `CCCOC(=O)CCCC(=O)N(CC)CC`, the growth inhibition was -10% (inactive).
With `C=C1C(=O)[C@@]23CC[C@H]4[C@@](C)(CCC[C@@]4(C)C(=O)OC)[C@@H]2CC[C@]1(O)C3` the growth inhibition was 99% (active).
For `CCCCN(CCCC)CCC(=O)c1ccc2c(ccc3ccccc32)c1`, the growth inhibition was 99% (active).
With `CC1CCC2(C)C(CC=C(C=O)C2(O)C=O)C12CO2` (stereo not given) the growth inhibition was 99% (active).
In the case of `CN(C)CC1CC/C(=C\c2ccc(Cl)c(Cl)c2)C1=O` (stereo not given), the growth inhibition is reported as 98% (active).
In the case of `CCS(=O)(=O)c1ccc(NC(=O)OC2CCCCCCC2)cc1`, the growth inhibition is reported as 89% (active).
For `CC(=O)OC1CCCCCCCCCCC12OCCO2` (stereo not given), the growth inhibition was 96% (active).
For `CC(=O)OCc1cc2c(s1)C(=O)c1sccc1C2=O`, the growth inhibition was 83% (active).
For `O=C1C=CC(=O)c2nc3ccccc3nc21`, the growth inhibition was 98% (active).
In the case of `Cc1ccccc1C1c2c(C)cccc2C(=O)CC1CC(=O)O` (stereo not given), the growth inhibition is reported as 60% (inactive).
With `CCOC(=O)c1c(N)sc2c1CCCCC2` the growth inhibition was -118% (inactive).
With `CCCCC(O)CCCC` the growth inhibition was 17% (inactive).
For `Nc1nn2c(C(Br)Br)cc(C(Br)Br)nc2c1[N+](=O)[O-]`, the growth inhibition was 100% (active).
With `COC(=O)c1n[nH]c(C(C)C)c1N=NN(C)C` the growth inhibition was 95% (active).
